{
  "source": "the supplement of paper PMC8728848",
  "binders": {"B1": {"name": "PX9961H-bth-557-24-557 (Bacteroides thetaiotaomicron) (protein)", "chain": "EETRTEVEKKNYMNNAEEAKDVLLGVYRTNTLDAMYGYYLSILFNLGTDISQVEGSGNENFRIIPTNSFPTTQSEVQQTWAALYTGIYRANDFLERISNKIGSYTTTDKKLATLYIAEARALRGMFYFELVRRFGNVVLMTSTQMSNQNPATYVQSAPEKVYEYIEDDLLYACDILPYATDDQYRESNDYRFSKGAALGLLTKVYATWAGYPVKDESKWEAAAKTARILVESGKHGLLKDYEQLWKNTCNGTWDPTESLIEISFYSPTVSGNSDPVGRIGKWNGVKTTAIAGVRGSCAANVKVVHTFVLDWREDVSDIRRDLSIANYQYTDTKKSLWVAGASDTDESAAEKDADPTKAQKNKQNYTPAKWDIQKYVTTNSFINNDKSNVNWYFLRYADVLLLYAEALNEWKHGPDAEAYNAINAVRRRGYGNPSNTSACDLPQGLDETSFREAVRKERSYELSFEGHRRQDLIRWGIYYKTVQATAKELGYWWEGTGSPNYSVATYTEEGKHELFPIPQRDMDLCIQFNQNPKW"}},
  "experiment_in_all_cases": "glycan array binding signal (z-score within array); higher = stronger binding",
  "conditions_in_all_cases": "glycan notation: IUPAC condensed, linker removed",
  "key": {"Man(b1-4)GlcNAc": {"target": "Man(b1-4)GlcNAc", "summary_of_the_method": "(§1)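 Glycan array binding is given as a within-array Z-score, which can be read as non-binding when negative. The arrays, 3228 of them, came from the Consortium for Functional Glycomics database and were retained only where the protein sequence was available. Z-scores were averaged across arrays of the same protein sequence at different concentrations or buffers and across linkers.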"}, "[1]": {"target": "Neu5Ac(a2-3)Gal(b1-3)GalNAc", "summary_of_the_method": "as §1"}, "[2]": {"target": "Neu5Ac(a2-3)Gal(b1-3)[Neu5Ac(a2-6)]GalNAc", "summary_of_the_method": "as §1"}, "[3]": {"target": "Neu5Ac(a2-3)Gal(b1-3)]Neu5Ac(a2-3)Gal(b1-4)]GlcNAc", "summary_of_the_method": "as §1"}, "[4]": {"target": "Neu5Ac(a2-3)Gal(b1-4)GlcNAc(b1-2)Man(a1-3)[Neu5Ac(a2-3)Gal(b1-4)GlcNAc(b1-2)Man(a1-6)]Man(b1-4)GlcNAc(b1-4)GlcNAc", "summary_of_the_method": "as §1"}, "[5]": {"target": "Neu5Ac(a2-3)Gal6S(b1-4)GlcNAc", "summary_of_the_method": "as §1"}, "[6]": {"target": "Neu5Ac(a2-3)[GalNAc(b1-4)]Gal(b1-4)GlcNAc", "summary_of_the_method": "as §1"}, "[7]": {"target": "Neu5Ac(a2-6)Gal(b1-4)GlcNAc(b1-3)Gal(b1-3)GlcNAc", "summary_of_the_method": "as §1"}, "[8]": {"target": "Neu5Ac(a2-6)Gal(b1-4)GlcNAc(b1-3)Gal(b1-4)GlcNAc(b1-2)Man(a1-3)[Neu5Ac(a2-6)Gal(b1-4)GlcNAc(b1-3)Gal(b1-4)GlcNAc(b1-2)Man(a1-6)]GalNAc", "summary_of_the_method": "as §1"}, "[9]": {"target": "Neu5Ac(a2-6)Gal(b1-4)GlcNAc(b1-3)Gal(b1-4)GlcNAc(b1-3)GalNAc", "summary_of_the_method": "as §1"}, "[10]": {"target": "Neu5Ac(a2-8)Neu5Gc(a2-3)Gal(b1-4)GlcNAc", "summary_of_the_method": "as §1"}, "Neu5Gc(a2-3)Gal(b1-4)Glc": {"target": "Neu5Gc(a2-3)Gal(b1-4)Glc", "summary_of_the_method": "as §1"}, "[11]": {"target": "Neu5Gc(a2-3)Gal(b1-4)[Fuc(a1-3)]GlcNAc", "summary_of_the_method": "as §1"}, "[12]": {"target": "Neu5Gc(b2-6)Gal(b1-4)GlcNAc", "summary_of_the_method": "as §1"}},
  "note": "This excerpt belongs to a sample that is enriched for the strongest signals.",
  "data": [
    {"binder": "B1", "values": [
      {"measurement": "glycan array binding signal (z-score)", "setting": "Man(b1-4)GlcNAc", "result": -0.424},
      {"measurement": "glycan array binding signal (z-score)", "setting": "[1]", "result": -0.207},
      {"measurement": "glycan array binding signal (z-score)", "setting": "[2]", "result": -0.299},
      {"measurement": "glycan array binding signal (z-score)", "setting": "[3]", "result": -0.127},
      {"measurement": "glycan array binding signal (z-score)", "setting": "[4]", "result": -0.412},
      {"measurement": "glycan array binding signal (z-score)", "setting": "[5]", "result": -0.532},
      {"measurement": "glycan array binding signal (z-score)", "setting": "[6]", "result": -0.571},
      {"measurement": "glycan array binding signal (z-score)", "setting": "[7]", "result": -0.166},
      {"measurement": "glycan array binding signal (z-score)", "setting": "[8]", "result": 0.218},
      {"measurement": "glycan array binding signal (z-score)", "setting": "[9]", "result": -0.503},
      {"measurement": "glycan array binding signal (z-score)", "setting": "[10]", "result": 7.98},
      {"measurement": "glycan array binding signal (z-score)", "setting": "Neu5Gc(a2-3)Gal(b1-4)Glc", "result": -0.062},
      {"measurement": "glycan array binding signal (z-score)", "setting": "[11]", "result": -0.313},
      {"measurement": "glycan array binding signal (z-score)", "setting": "[12]", "result": -0.202}
    ]}
  ]
}
